# Source: PubChem (Bradner/Qi Labs at DFCI)
# CBX7 AlphaScr: CBX7 inhibition, primary AlphaScreen; hit rate 1.1% among 66,000; normalised signal (fraction of DMSO) (test concentration not listed); AID 1224903; O95931; AlphaScreen His6-CBX7 / biotin-H3K27me3 peptide binding; stronger effect = lower value; in the data active = normalised signal below about 0.5
# Target sequence (O95931 whole entry, looked up): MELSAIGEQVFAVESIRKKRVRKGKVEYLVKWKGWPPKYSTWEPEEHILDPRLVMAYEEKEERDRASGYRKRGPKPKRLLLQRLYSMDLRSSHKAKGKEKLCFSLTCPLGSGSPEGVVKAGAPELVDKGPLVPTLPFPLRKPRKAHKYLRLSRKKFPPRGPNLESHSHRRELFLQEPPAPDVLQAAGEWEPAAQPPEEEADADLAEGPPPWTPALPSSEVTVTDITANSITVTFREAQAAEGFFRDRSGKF
# * hit, by the source's call; ! = repeats disagree. The full list was thinned out, with hits kept by preference.
SMILES,CBX7 AlphaScr
c1ccc(-c2nnc3ccc(N4CCCC4)nn23)cc1,0.94
COc1ccc(-c2csc(Nc3ccc4c(c3)OCO4)n2)cc1Br,0.33*!
COc1ccc(CSc2cccc3cccnc23)cc1[N+](=O)[O-],0.85
CCCC(=O)NC(c1ccc(OC)cc1)c1cc(Cl)c2cccnc2c1O (stereo not given),0.78
CCc1cccc(C)c1Nc1c(-c2ccc(O)cc2)nc2cnccn12,1.1
N#Cc1nc(COc2ccccc2F)oc1N1CCN(c2ccccc2)CC1,0.48*
Oc1ccccc1-c1nc(-c2ccccc2)c(-c2ccc(F)cc2)[nH]1,0.58
O=C(Nc1ccc2c(c1)OCO2)[C@H](Cc1ccccc1)N1Cc2ccccc2C1=O,0.42*
COc1ccc(NC(=O)[C@H](CCS(C)(=O)=O)N2Cc3ccccc3C2=O)cc1OC,1
COc1cc(OC)cc(-c2nnc(NC(=O)c3ccc(S(=O)(=O)N4CCCC(C)C4)cc3)o2)c1 (stereo not given),1.1
COc1cc(Cl)c(S(=O)(=O)NCCc2c(C)[nH]c3ccc(C)cc23)cc1Cl,0.6
Cc1ccc(C)c(-c2[nH]c(-c3ccc(C(=O)O)cc3)nc2-c2ccccc2)c1,0.84
COc1cccc(-c2cc(C(F)(F)F)nc(-n3ccnc3C)n2)c1,1.1
Cc1ccc(C(NC(=O)CC(C)C)c2ccc3cccnc3c2O)cc1 (stereo not given),0.63
CCOCCCn1nnc2c(=O)[nH]c(C(=O)NCc3ccccc3Cl)nc21,1.1
COc1ccc(C(NC(=O)CCc2ccccc2)c2ccc3cccnc3c2O)cc1 (stereo not given),0.082*
CCCN(CCC)CCNC(=O)c1cn(CC)c(=O)c2cc(OC)c(OC)cc12,1.3
CCN(CCCNC(=O)CN1C(=O)COc2ccc(C(C)(C)C)cc21)c1cccc(C)c1,0.27*
Cc1oc(-c2ccc(Cl)cc2)nc1CSCC(=O)N1CCCC1,1.1
COCCN(CCOC)S(=O)(=O)c1ccc(C(=O)Nc2nc(-c3ccc(OC)cc3)cs2)cc1,1
CC(C)Cn1cc(C(=O)Nc2ccc(F)cc2)c2c3ccccc3n(C)c2c1=O,0.99
COc1ccc(-c2noc(-c3ccc(Br)cc3)n2)cc1OC,1.3
COc1ccc(-c2cn(-c3ccc(Cl)cc3)c(SCC(=O)Nc3ccc(F)cc3)n2)cc1OC,0.45*
CCOc1ccccc1NC(=O)CS(=O)(=O)c1nc(-c2ccccc2)cn1-c1cccc(Cl)c1,0.66
Cc1cc(=O)n2nc(N3CCC(C(=O)NC4CCC(C)CC4)CC3)sc2n1 (stereo not given),1
SMILES,CBX7 AlphaScr
CCc1nc(NCCN(CC)CC)c(C#N)c2c1COC(C)(C)C2,1.1
COc1cccc(NC(=O)c2sc3ncn(CC(=O)N4CC(C)CC(C)C4)c(=O)c3c2C)c1 (stereo not given),1
Cc1cccc(Nc2nc(-c3ccc(Cl)cc3)cs2)c1,0.76
CCN1CCN(C(c2cccs2)C(C)NC(=O)CC(C)C)CC1 (stereo not given),1.1
Cc1cccc(C)c1Nc1c(-c2ccsc2)nc2ncccn12,1.1
COc1ccc(-c2csc(Nc3ccccc3OC)n2)cc1Br,0.81
CCC(=O)N1CCc2cc(S(=O)(=O)NC(Cc3ccccc3)C(=O)Nc3cccc(C)c3)ccc21 (stereo not given),1.2
CCOC(=O)c1cc(-c2ccc(OC)cc2)n(CCC(=O)NC(c2ccccc2)c2ccccc2)c1C,0.88
CCCN(CCC)CCNC(=O)c1ccc2nc(-c3ccccc3NC(C)=O)c(=O)[nH]c2c1,1.2
c1ccc(-c2nc(-c3c[nH]c4ccccc34)[nH]c2-c2ccccc2)cc1,0.8
COc1ccc(-c2cn3c(C)c(C(=O)Nc4cc(OC)ccc4OC)sc3n2)cc1,0.93
O=C(CCc1ccccc1)Nc1c(-c2ccc(F)cc2)nc2ccccn12,1
COc1ccc(-c2nc(-c3ccccc3)c(-c3ccc(F)cc3)[nH]2)cc1OC,0.38*
Cc1ccc2c(c1)N(C(C)C(=O)NCc1ccccc1)C(=O)CO2 (stereo not given),1
COc1ccc(C2CC(c3ccc(Cl)cc3)n3ncnc3N2)cc1 (stereo not given),1
Cc1ccn2c(NC(=O)C3CCCCC3)c(-c3ccc(F)cc3)nc2c1,1
CCc1ccc(NC(=O)CN2C(=O)CC(c3ccc(OC)c(OC)c3)Sc3ccccc32)cc1 (stereo not given),0.95
COc1ccc(-c2nnc(NC(=O)c3ccc(S(=O)(=O)N(C)Cc4ccccc4)cc3)o2)c(OC)c1,0.0014*
COc1ccccc1-n1cnc2cc(NCc3ccc(C(C)C)cc3)ccc21,0.2*
COC(=O)c1c[nH]n2c(=O)c(Cc3ccccc3F)c(C)nc12,1.2
CCOC(=O)c1cnc2c(C(F)(F)F)cccc2c1Nc1ccc(NC(C)=O)cc1,0.86
CCOc1ccc(Nc2ncc(F)c(Nc3ccc(OCC)cc3)n2)cc1,1
CS(=O)(=O)Nc1ccc(Cl)c2cccnc12,0.0026*
COc1ccc(NC(=O)C2CCN(C(=O)c3cnn(-c4ccccc4)c3-n3cccc3)CC2)cc1,1
Cc1ccc(OCC(O)Cn2cnc3cc(C)c(C)cc32)cc1 (stereo not given),0.072*
SMILES,CBX7 AlphaScr
O=C(CSc1nccn1-c1cccc(Cl)c1)Nc1ccc(F)cc1F,0.84
Cc1ccc(-c2nc(C(=O)Nc3nccs3)c(C)o2)cc1,0.94
O=C(NCCCn1ccnc1)c1cc(-c2ccco2)on1,0.42*
CCOC(=O)N1CCN(C(=O)Cc2c(C(=O)O)[nH]c3ccc(Cl)cc23)CC1,1.2
COc1ccc(-n2c(-c3ccc(C)cc3)cc3c2CC(C)(C)CC3=O)c(OC)c1,0.27*
Cc1ccc2nc(C)cc(Nc3ccc(C)c(C)c3)c2c1,1
COc1ccc(-c2cc(C(=O)Nc3ccc(Br)cc3)no2)cc1OC,1
CCn1cc(C(=O)NCCN2CCOCC2)c2cc(OC)c(OC)cc2c1=O,1.1
O=C(O)c1cccc(Nc2nc(-c3ccncc3)cs2)c1,0.97
Oc1ccc(-c2nc(-c3ccc(-c4ccccc4)cc3)c(-c3ccc(-c4ccccc4)cc3)[nH]2)cc1,0.61
CC(C)(C)c1ccc2c(c1)N(CC(=O)NCc1cccs1)C(=O)CO2,0.19*
COc1cccc(-c2nn(C)c3sc(C(=O)NCCCN4CCC(C)CC4)cc23)c1,0.98
O=C(O)c1ccc(-c2nc(-c3ccc(-c4ccccc4)cc3)c(-c3ccc(-c4ccccc4)cc3)[nH]2)cc1,0.54
Cc1ccc(NC(=O)C(=O)NCCCn2ccnc2)cc1Cl,0.91
COc1cccc(-n2c(Cc3cc(=O)[nH]c(=O)[nH]3)nnc2SC(C)c2ccccc2)c1 (stereo not given),1
O=C(Nc1ccc(F)cc1F)c1cnc(N2CCN(c3ncccn3)CC2)c2ccccc12,1.2
COc1ccc(C(=O)Nc2nnc(-c3cccc(C)c3)o2)cc1OC,0.018*
O=C(CS(=O)(=O)c1nc(-c2ccccc2)cn1-c1ccc(Cl)cc1)Nc1ccc(F)cc1,0.86
Cc1ccc(-c2nc3cnccn3c2NC2CCCC2)cc1,1.2
CCOc1cc(-c2nc(-c3ccccc3)c(-c3ccc(Br)cc3)[nH]2)ccc1O,0.62
CCOc1ccc2c(c1)c(=O)c(C(=O)c1ccc(OC)cc1)cn2Cc1ccccc1,0.63
Cc1cccc(Cc2cnc(NC(=O)C(c3ccccc3)c3ccccc3)s2)c1,0.94
Cc1ccc(OCCn2cnc3cc(C)c(C)cc32)cc1,0.77
Cc1ccc(-n2c(C)nc3c(cnn3-c3ccc(F)cc3)c2=O)cc1F,0.99
COc1ccc(OC)c(NC(=O)C2(S(=O)(=O)c3ccc(Cl)cc3)CC2)c1,0.99
